Test results taken from PubChem BioAssay AID1508625 (Wald Lab, School of Medicine, Case Western Reserve …, 2021).

Assay: enhancers of NK cell killing of ovarian tumor cells, primary screen, imaging, OVCAR3, primary NK cells, calcein-AM imaging (AID 1508625);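 note: compound given to NK cells 16 h before adding targets at 1.5 to 1 ratio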
Details: OVCAR3 lysis by primary NK cells, at 5 µM; z-score: measured here: robust Z-score, single-point normalisation

Row | Structure (SMILES) | corrected activity, negative = more killing [%] | z-score
1 | CC(=O)Nc1ccc(N2C(=O)C3C4CC(C(Br)C4Br)C3C2=O)cc1 (stereo unspecified) | -2.24 | -0.796
2 | COc1ccccc1C(=O)CC1(O)C(=O)Nc2ccccc21 (stereo unspecified) | -4.9 | -1.82
3 | CCOC(=O)C1=C(C)Nc2sc(C(=O)c3ccc(C)cc3)c(N)c2C1c1ccc(C(=O)OC)cc1 (stereo unspecified) | -4.02 | -1.2
4 | CN(C(=O)c1cnc2n(c1=O)CCS2)c1ccccc1 | -7.51 | -2.39
5 | Cc1ccc(N2C(=O)C(N3C(=O)c4cccc([N+](=O)[O-])c4C3=O)C2c2ccc(F)cc2)cc1F (stereo unspecified) | -2.91 | -0.904
6 | COc1ccc(-n2c(=S)[nH]c3cc(C(=O)O)ccc3c2=O)cc1 | -5.11 | -1.63
7 | CCOc1ccc(C(=O)N2CCc3cc(OC)c(OC)cc3C2)cc1 | -2.29 | -0.852
8 | O=c1c2c(nc3c(-c4ccc(Cl)cc4)c(Cc4ccccc4)[nH]n13)CCC2 | -3.87 | -2
9 | c1nc(N2CCCCCC2)c2[nH]cnc2n1 | -0.464 | -0.115
10 | COc1ccccc1N1CCN(C(=O)c2cnn3c(C(F)(F)F)cc(-c4ccc(C)cc4)nc23)CC1 | -4.5 | -1.43
11 | COc1ccc(C2=NN(c3nc(-c4ccc(OC)c(F)c4)cs3)C(c3ccco3)C2)cc1 (stereo unspecified) | -2.68 | -1.01
12 | CCOC(=O)C1C(c2ccccc2)NC(=S)NC1(O)C(F)(F)F (stereo unspecified) | -1.39 | -0.43
13 | Cc1ccc2nc(NC(=O)COC(=O)CSc3nc(C)cc(C)n3)sc2c1 | -4.93 | -1.86
14 | O=C(CCCn1c(=S)[nH]c2cc3c(cc2c1=O)OCO3)N1CCN(Cc2ccc3c(c2)OCO3)CC1 | -2.04 | -0.54
15 | COCc1cc(C)[nH]c(=O)c1C(=O)NC12CC3CC(CC(C3)C1)C2 | -5.27 | -1.57
16 | COc1ccccc1CNC(=O)C1CCN(S(=O)(=O)c2cccc3nonc23)CC1 | -5.24 | -1.49
17 | Cc1ccc(C(=O)Nc2cccc(C(=O)N3CCOCC3)c2)cc1Cl | -0.0326 | -0.0182
18 | COc1ccc(C=NNC(=O)c2cc(C34CC5CC(CC(C5)C3)C4)[nH]n2)cc1O | 0.0734 | 0.0321
19 | O=C1OC(c2ccccc2Cl)=NC1=Cc1ccccc1F | -3.5 | -1.49
20 | CC(=O)Nc1ccc(N=Cc2ccc(C)cc2)cc1 | -3.8 | -0.8
21 | Cc1cc(C)c2oc(-c3ccc(C)c(N=Cc4cccc([N+](=O)[O-])c4O)c3)nc2c1 | -14.1 | -2.97
22 | O=C(Cc1ccccc1)Nc1ccc2oc(-c3ccc(I)cc3)nc2c1 | -1.02 | -0.361

Row | Structure (SMILES) | corrected activity, negative = more killing [%] | z-score
23 | c1ccc(CN2CCN(Cc3ccc4ccccc4c3)CC2)nc1 | -2.43 | -1.08
24 | O=C(COc1ccccc1)NCCSc1nc2ccccc2s1 | -4.8 | -1.81
25 | COc1ccc(N2C(=O)c3ccc(C)cc3C2=O)cc1OC | -6.75 | -2.54
26 | COc1ccc(C(=O)N2N=C(C(C)C)CC2(O)C(F)(F)F)cc1OC (stereo unspecified) | -4.89 | -1.46
27 | COC(=O)c1[nH]c(=O)c2ccccc2c1O | -4.14 | -1.63
28 | O=C(C=Cc1ccc([N+](=O)[O-])cc1)NC(=S)NN1CCOCC1 | -5.28 | -1.68
29 | CCc1ccc(-n2c(C)nc3cc(C(=O)NCc4cccnc4)ccc32)cc1 | -5.32 | -1.43
30 | CC1=C(C(=O)OC(C)C(C)(C)C)C(c2ccccc2)NC(=O)N1 (stereo unspecified) | -4.55 | -1.71
31 | COc1cccc(C2C3=C(CCCC3=O)NC3=C2C(=O)CCC3)c1OC | -3.89 | -1.45
32 | O=C1C(=Cc2ccccc2)SC(=S)N1C1CCS(=O)(=O)C1 (stereo unspecified) | -2.25 | -0.887
33 | O=C(CCCN1C(=O)c2cccc3cccc(c23)C1=O)NCCO | -1.75 | -0.651
34 | CCOc1ccccc1C=Nc1ccc(Cl)cc1Cl | -4.37 | -1.86
35 | O=C(COc1ccc(Cl)cc1)N1CCN(C(=O)c2ccccc2F)CC1 | -1.94 | -0.865
36 | O=C(c1oc(=O)c2ccccc2c1-c1ccccc1)N(CCc1ccccc1)Cc1ccccc1 | -5.06 | -1.24
37 | Cc1c(C(=O)Oc2cccc3ccccc23)cccc1[N+](=O)[O-] | -7.35 | -2.77
38 | Cc1cc(=O)n2[nH]c(C)cc2n1 | -3.27 | -0.975
39 | CC(=O)c1cccc(NC(=O)CSc2ccc(Cl)cc2)c1 | -1.79 | -0.668
40 | CCOC(=O)Cn1nc(-c2ccc(C)cc2)ccc1=O | -0.853 | -0.23
41 | Cc1ccc(C(=O)Oc2ccc(C(=S)N3CCOCC3)cc2)cc1 | -4.83 | -1.5
42 | Cc1cc(C)cc(NC(=O)c2ccccc2OCC(=O)N2CCc3ccccc32)c1 | -2.33 | -1.3
43 | CCOc1cc(C(=S)N2CCOCC2)ccc1OC(=O)Cc1ccccc1 | -7.5 | -2.32
